Laboratory results reported in PubChem BioAssay AID686978 (National Center for Advancing Translational Sciences (NCATS), 2013).
Where “and” joins values, the source holds several entries; their conditions need not be identical. Equal entries are not always repeated. About 64,000 (15%) of roughly 420,000 compounds were called active. Another 27% or so got no clear call; they are omitted. A selection follows. A number with no mark means an inactive call. Calls come from the whole dose curve; as a rule, active = well fitted inhibition curve with a large enough effect; inconclusive = small, poorly fitted or top-dose-only effect; inactive = flat fitted curve, though single readings scatter.

Assay: qHTS for Inhibitors of human tyrosyl-DNA phosphodiesterase 1 (TDP1): qHTS in cells in absence of CPT; note: nearly all actives have a fitted effect of over 55% in size
Details: DT40 Tdp1-/- hTDP1 cells, no CPT, ATP luminescence, 48 h; activity change, negative = growth inhibition: at 46.2 µM (top of the series)
In short: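 Readout: luminescence from CellTiter-Glo after 30 min in the dark at RT. Cells: DT40 Tdp1-/- with stable hTDP1, 400/well. Exposure: compounds alone, ≥48 hr, 37 °C.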
% is set by controls: 0 for no effect and ±100 for the full control effect; potency is the fitted concentration of half-maximal effect.

Structure (SMILES) | Potency | activity change, negative = growth inhibition [%]
COC(=O)c1c(-c2ccsc2)oc2ccc(-c3cc(OC)c(OC)c(OC)c3)cc12 | 16.4 µM (active) | –
Cc1ccc(C(=O)NC(=S)Nc2ccc3[nH]c(=O)[nH]c3c2)cc1C | – | 3.34
Cc1noc(C)c1-c1cc(NCc2cccnc2)ncn1 | – | 2.95
CC(C)=NN1C(=O)c2ccccc2NC1(C)C | – | -4.65
CCNC(=S)N1CCN(CCN=CC2=C(O)CC(C)(C)CC2=O)CC1 | – | 0.937
O=C(COC(=O)/C=C/c1ccc(Br)o1)Nc1cccc(S(=O)(=O)N2CCOCC2)c1 | – | 9.84
N#Cc1nc(/C=C/c2ccc(F)cc2)oc1NCc1ccc(F)cc1 | – | -24.3
COc1ccc(Cn2ccnc2SCC(=O)Nc2ccc3c(c2)OCO3)cc1 | – | -18.2
O=C(NCC1CCCO1)c1cc2c([nH]c3ccccc32)c(-c2ccc(F)cc2)n1 (centres undefined) | 1.84 µM (active) | –
CN1CCc2c(sc3c2c(NCc2ccco2)nc2nnnn23)C1 | 18.4 µM (active) | –
Cn1c(=O)c(=O)n(C)c2cc(NC(=O)c3ccccc3Br)ccc21 | – | -6.28
CCOc1ccc(NC(=O)CC2C(=O)N(c3ccccc3)C(=O)N2CCOC)cc1 (centres undefined) | – | 0.538
O=C(CN1CCN(c2ccccc2F)CC1)c1ccc2c(c1)OCO2 | – | -2.9
COc1ccccc1NC(=O)COC(=O)c1ccccc1SCC(=O)N1CCCC1 | – | -5.43
Cc1ccc(NC(=O)c2cc3cc(C)ccc3n2C)cc1 | – | -21.4
CN(C)CCSc1nc(N)c2c3c(sc2n1)COC(C)(C)C3 | – | -19.5
CCCN(C(=O)COC(=O)CNS(=O)(=O)c1ccc(NC(C)=O)cc1)C1CCS(=O)(=O)C1 (centres undefined) | – | 24.2
Cc1ccc(C(=O)C(=S)N2CCOCC2)cc1 | – | -1.15
CN(CC(=O)Nc1ccc(F)cc1)CC(=O)N1CCCCC1 | – | -14.5
Cc1cc(N2C(=O)c3ccc(C(=O)NCc4ccccc4)cc3C2=O)no1 | – | 0.0239
CCCCC(c1nnnn1CS(=O)(=O)c1ccc(C)cc1)N1CCC(C(N)=O)CC1 (centres undefined) | – | -20.1
Cc1cc(N2CCN(Cc3ccc4c(c3)OCO4)CC2)n2ncnc2n1 | – | -17.8

Structure (SMILES) | Potency | activity change, negative = growth inhibition [%]
Cc1ccccc1CNC(=O)C1CCCN(S(=O)(=O)N(C)c2ccc(F)cc2)C1 (centres undefined) | 18.4 µM (active) | –
Cc1ccc(S(=O)(=O)/N=C(\N)c2ccc(F)cc2)cc1 | – | 7.02
CC(=O)Nc1ccc(C(=O)Nc2nc(-c3cc(C)n(Cc4ccccc4)c3C)cs2)cc1 | 14.6 µM (active) | –
CN1CCCN(C(=O)C2CCCCC2)CC1 | – | 8.41
O=C(NCCS(=O)(=O)NCc1ccc(Cl)cc1)c1ccccc1 | – | -6.22
COC(=O)c1ccc(-c2nc3cc(NC(C)=O)ccc3o2)cc1 | – | -15
COc1ccc(CNC(=O)c2cc(C(=O)C3CC3)c[nH]2)cc1 | – | -18.3
NS(=O)(=O)c1ccc(CCNC(=O)CNC(=O)Cc2ccccc2)cc1 | – | 12.8
O=C(CSc1nc(=O)[nH]c2c1CCCC2)Nc1cc(C(F)(F)F)ccc1Cl | 16.4 µM (active) | –
Cc1cc(Br)ccc1NC(=O)c1cnc(N2CCN(c3ccccn3)CC2)c2ccccc12 | 13 µM (active) | –
COc1ccc(C(=O)N2CCC(C(=O)Nc3ccc(C)cc3)CC2)cc1 | 10.3 µM (active) | –
O=C(Nc1c(C(=O)N2CCN(c3ccc(F)cc3)CC2)oc2ccccc12)c1ccco1 | 18.4 µM (active) | –
COc1ccc(NC(=O)Nc2ccc3nc(C)c(C)nc3c2)cc1 | – | -20.1
CC(=O)c1ccc(N2CCN(c3nc4c(S(=O)(=O)c5ccccc5)nnn4c4ccc(Cl)cc34)CC2)cc1 | – | -23.4
Cc1cccc(N2C(=O)N3[C@H](c4ccc(F)cc4)[C@@H]4C(=O)N(C5CCCCC5)C(=O)[C@@H]4[C@]3(Cc3ccccc3)C2=O)c1 | – | -7.34
CC[C@]12c3[nH]c4ccc(OC)cc4c3CCN1C(=O)C(CC(=O)NCc1ccco1)C[C@@H]2C(=O)N1CCN(C(=O)C2CC2)CC1 (some centres undefined) | – | -14.6
CC(=O)N1CCCc2cc(S(=O)(=O)N3CCC(C(=O)NC4CCCCC4)CC3)ccc21 | – | -0.0784
O=C(CNC(=O)c1ccccc1Br)NCCSc1ccc(Br)cc1 | 18.4 µM (active) | –
COc1ccc(S(=O)(=O)N2CCN(c3cnccn3)CC2)cc1 | – | -19.6
CC(C)(C)OC(=O)NNc1c2ccccc2nc2ccccc12 | 13 µM (active) | –
COCC(C)NC(=O)c1ccc(Cl)c(Cl)c1 (centres undefined) | – | -15.4
COc1cc2c(cc1OC)C(Nc1ccc(S(N)(=O)=O)cc1)=NC(C)(C)C2 | – | -1.6

Structure (SMILES) | Potency | activity change, negative = growth inhibition [%]
CNC(=S)Nc1ccc([N+](=O)[O-])cc1 | – | -24.8
CCOC(=O)c1c(NC(=O)c2ccc(S(=O)(=O)N(C)CC3CCCO3)cc2)sc2c1CC(C)(C)NC2(C)C (centres undefined) | – | -27.4
Cc1ccc(S(=O)(=O)c2nnn3c2nc(N2CCN(c4ccccn4)CC2)c2ccccc23)cc1 | – | 0.726
Cc1cc(C)c[n+](-c2nc3ccccc3nc2[N-]S(=O)(=O)c2cccs2)c1 | – | 1.57
COc1ccccc1-c1ccc(C(=O)N(C)C(C)c2ccon2)c(N2CCN(c3ccccc3F)CC2)n1 (centres undefined) | – | -7.99
CNC1(c2nnnn2-c2c(C)cccc2C)CCOC(C)(C)C1 (centres undefined) | – | 15.9
Cc1cc(C)nc(/N=C2\NC(=O)CC(C(=O)O)N2c2ccc(Cl)cc2Cl)n1 (centres undefined) | – | 1.51
Cc1ccc(N2C(=O)CC(Nc3cccc4ccccc34)C2=O)cc1 (centres undefined) | – | -2.47
COn1c(=O)c(=O)n(OC)c2ccccc21 | – | -4.75
Cc1cc(C)cc(NS(=O)(=O)c2ccc3[nH]cc(C(=O)N4CCCCC4)c(=O)c3c2)c1 | – | -20
Cn1c(=NC(=O)C2CC2)sc2cc(F)cc(F)c21 | – | 1.11
Cc1ccc(NC(=O)c2sccc2C)cc1[N+](=O)[O-] | – | -19.1
O=C(COc1ccccc1)N1CCc2ccccc2C1 | – | -23
NC(=O)C1(N2CCCCC2)CCN(C(=O)c2ccc(C#Cc3ccccc3)o2)CC1 | – | -29.5
C#CCNc1ccc(C(=O)OCC)cc1 | – | -31.1
COc1ccc(S(=O)(=O)N2CCC(C(=O)NCCC(=O)Nc3ccccc3OC)CC2)cc1 | – | -20.2
CC(NC(=O)C(=O)NN=C1CCC(C(C)(C)C)CC1)c1ccccc1 (centres undefined) | – | 4.32
Cc1ccc(NC(=O)C2CCCN2S(=O)(=O)c2cccc3cccnc23)c(C)c1 (centres undefined) | 18.4 µM (active) and 16.4 µM (active) | –
COc1ccccc1NC(=O)CSc1nnc(Cc2cccn2C)n1-c1ccc(F)cc1 | – | -12.2
CCOC(=O)c1cc2c(n(-c3ccc(C)cc3)c1=O)CCCC2=O | – | -13.6
